Pf growth 96h: inhibits malaria parasite growth, 96 h. P. falciparum luciferase reporter growth, 96 h. Potency, µM (titrated, usually from 28.7 µM), for inactives: at the top dose activity change, negative = inhibition, usual class: inhibitors. 320,000 compounds, 6.9% hits. AID 504834; also: potency is read from the fitted curve at half-maximal effect; % is scaled to controls: 0 for no effect and ±100 for the full control effect
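P. falciparum expressing integrated firefly luciferase, in erythrocytes at 2% hematocrit, 0.05% parasitemia, incubated with compounds 96 h at 37 C, 5% CO2. Growth inhibition read as loss of luminescence; two-generation exposure targets delayed-death apicoplast inhibitors.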
Cycloheximide cs: counter-screen for Shiga toxin inhibitors: cycloheximide protein synthesis inhibition | 300,000 compounds, 12% hits | max response, % | cell reporter, cycloheximide protein synthesis inhibition counterscreen; in the data active = max response mostly above about 13%, no sharp cut-off; inactive = mostly below about 14%; also: read at 38.3 µM for the half of the compounds with a filed dose; 0% is about no effect
LmPK inh: inhibitors of Leishmania mexicana pyruvate kinase. purified LmPK, Kinase-Glo ATP luminescence, 1 h. Potency, µM (highest dose often 57.5 µM), for the others: at the highest dose activity change, negative = inhibition, usual class: inhibitors. AID 1721. Q27686. 290,000 compounds, 0.37% hits; also: potency is read from the fitted curve at half-maximal effect; % is scaled to controls: 0 for no effect and ±100 for the full control effect
Target sequence (Q27686 whole entry, looked up): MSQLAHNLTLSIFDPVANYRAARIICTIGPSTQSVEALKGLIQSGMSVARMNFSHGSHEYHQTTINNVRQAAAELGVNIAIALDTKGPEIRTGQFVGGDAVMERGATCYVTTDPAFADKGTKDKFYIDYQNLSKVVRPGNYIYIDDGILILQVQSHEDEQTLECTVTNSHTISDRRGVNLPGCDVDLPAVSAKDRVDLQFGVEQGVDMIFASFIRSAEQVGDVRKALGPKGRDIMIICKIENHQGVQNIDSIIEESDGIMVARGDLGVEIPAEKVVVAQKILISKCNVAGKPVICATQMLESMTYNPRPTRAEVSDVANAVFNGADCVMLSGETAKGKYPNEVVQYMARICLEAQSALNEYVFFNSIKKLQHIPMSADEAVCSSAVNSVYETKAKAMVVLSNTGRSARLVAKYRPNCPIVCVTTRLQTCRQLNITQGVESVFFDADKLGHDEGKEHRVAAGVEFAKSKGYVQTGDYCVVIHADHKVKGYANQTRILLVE
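0.1 nM LmPK, 0.5 mM PEP, 0.1 mM ADP; 50 mM imidazole pH 7.2, 7 mM MgCl2, 50 mM KCl; 1 h RT. Kinase-Glo luminescence readout, normalized to no-enzyme (full inhibition) and uninhibited wells.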
Shiga inhibitor: inhibitors of Shiga toxin in Vero cells; Vero cells, Shiga toxin protein synthesis inhibition reporter; inhibition, % at 38.7 µM; 290,000 compounds, 9.2% hits; AID 2315; in the data active = inhibition mostly above about 28%, no sharp cut-off; inactive = mostly below about 43%; also: 0% is about no effect
Pf growth 48h: P. falciparum growth inhibition at 48 hours (one generation). P. falciparum luciferase growth in erythrocytes, 48 h. Potency, µM (highest dose often 28.7 µM), without a hit: at the highest dose activity change, negative = inhibition, actives largely listed as inhibitors. 310,000 compounds, 5.9% hits. AID 504832; also: potency is read from the fitted curve at half-maximal effect; % is scaled to controls: 0 for no effect and ±100 for the full control effect
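In quantitative HTS format, infected erythrocytes bearing luciferase-reporter parasites were treated for a single generation at 37 C. Luminescence after adding detection reagent served as the growth measure.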
An asterisk follows results filed as active; u = inconclusive; x = not tested or not shown; [ ] = another dose, or the depositor's remark. Compounds with a hit are over-represented: about 22% of the library has one in this group of screens. Unless noted, calls follow the shape of the dose curve; as a rule, active = well fitted inhibition curve with a large enough effect; inconclusive = small, poorly fitted or top-dose-only effect, or another doubt; inactive = no such curve, though single readings can be large or run the other way.

SMILES | Pf growth 96h | Cycloheximide cs | LmPK inh | Shiga inhibitor | Pf growth 48h
COc1ccc(S(=O)(=O)N2CCCC2CNC(=O)C(=O)NCc2ccccc2Cl)cc1 (configuration not stated) | 9.3µM* | x | x | x | u
O=C(Nc1ccccc1)C1=C[C@@H](C2CCCCC2)C[C@@H](OCCCCO)O1 | 0% | 74* | 4% | 172* | 98%
COc1ccc(N2C(=O)/C(=C\c3ccco3)N=C2SCC(=O)NC(C)C)cc1Cl | u | 2 | -5% | 7 | -30%
CCn1cc(C(=O)O)c(=O)c2cc(F)c(N/N=C/c3ccccc3[N+](=O)[O-])cc21 | 6% | -3 | 3% | -10 | 6%
CCCC[C@H](NC(=O)[C@H](CC(C)C)NC(=O)[C@@H](Cc1c[nH]c2ccccc12)NC(=O)[C@H](Cc1ccccc1)NC(=O)[C@@H](Cc1c[nH]c2ccccc12)NC(=O)[C@H](CC(N)=O)NC(=O)[C@@H](Cc1c(Cl)cccc1Cl)NC(=O)[C@@H]1CCCN1C(=O)[C@H](Cc1ccccn1)NC(=O)[C@@H]1CCCN1C(=O)[C@H](N)CCCCNC(=O)c1cccnc1)C(N)=O | x | -8 | x | -3 | x
CC(=O)N(CC(C)(C)CC=C(C)C)c1ccccc1 | 6% | -3 | 3% | -8 | x
Cc1ccc(NC(=O)NC2CCCCCCC2)cc1C | u | 27 | 0% | 19 | 4%
CC1CCCCC1NC(=O)COC(=O)c1ccc2c(c1)OCCO2 (configuration not stated) | 22% | x | x | x | 5%
CCn1c(SCc2nc3ccccc3[nH]2)nnc1-c1ccccc1OC | 3.7µM* | 10 | 6% | -5 | u
O=C(Nc1nccs1)c1ccc(COc2ccc(Cl)cc2)o1 | u | 30* | 0% | 55* | -1%
O=C(Nc1ccc(Br)cc1)N1CCCCC1 | 15% | 42* | -10% | 140* | 47%
O=C(NCCCN1CCc2ccccc2C1)Nc1ccc(Br)cc1 | u | 23* | 3% | -9 | x
CCc1ccc(CCC(=O)Nc2nnc(C)s2)o1 | x | 3 | 4% | -2 | -20%
COc1cc(C(c2c(C)[nH][nH]c2=O)c2c(C)[nH][nH]c2=O)ccc1OC(=O)c1ccccc1OC | x | -5 | x | -6 | x
O=C(/C=C/c1ccc(Cl)cc1)NC1CC2CCC1C2 (configuration not stated) | 2% | 26* | 1% | 129* | 22%
CCn1cc(C(=O)O)c(=O)c2cc(F)c(N3CCN(C(=S)NC(=O)c4ccccc4Br)CC3)cc21 | 5.2µM* | 3 | -2% | 3 | u
CS(=O)(=O)c1ccc2nc(NC(=O)c3cccc(Cl)c3)sc2c1 | -3% | 5 | -10% | 30 | 2%
Oc1oc(-c2ccc(Br)cc2)nc1C=Nc1ccc(Br)cn1 | 61% | -3 | 2% | 15 | 44%
COc1ccc2c(c1)[C@@H]1[C@H](CO2)[C@H](c2ccccc2)[C@]2(C)C(=O)Nc3ccc(C)cc3C(=O)N12 | u | x | x | x | 13µM*
CCN(CC)S(=O)(=O)c1cc(Br)ccc1OC | -8% | -4 | 0% | -3 | -6%
CC1CCN(C(=O)COC(=O)c2c[nH]c3ccccc23)CC1 | 104% | x | x | x | 64%
O=C(CCCCCn1c(=O)[nH]c2ccsc2c1=O)NCc1ccc2c(c1)OCO2 | u | -2 | -4% | -19 | u
CC(C)CNc1nc2c(c(=O)n(C)c(=O)n2C)n1Cc1cccc(Br)c1 | 19% | -2 | 1% | 14 | 12µM*
O=[N+]([O-])c1cccc(C(=Nc2cccc(Cl)c2)NO)c1 | 6% | -3 | 4% | -6 | 12%
Cc1cc(C(=O)CSc2nc3ccccc3c(=O)[nH]2)c(C)n1CC1CCCO1 (configuration not stated) | 23% | 43* | 1% | 143* | 27%
SMILES | Pf growth 96h | Cycloheximide cs | LmPK inh | Shiga inhibitor | Pf growth 48h
S=C(NCCc1ccccc1)Nc1ccc(Cl)cc1Cl | 41% | 34* | -1% | 61* | -5%
CCOP(=O)(c1ccccc1)C(O)c1ccc(Br)cc1 (configuration not stated) | 7% | -3 | 0% | -6 | -8%
CC1=NN(c2ccccc2)C(=O)/C1=C\N(O)c1ccccc1 | 1% | 13* | 0% | 38 | u
Cc1cc(C(=O)N/N=C/c2ccc(O)c(O)c2O)c(C)n1-c1ccccc1 | 1% | 54* | -3% | 73* | 12µM*
COC(=O)CCC(=O)Nc1ccc(N=Nc2ccccc2)cc1 | 63% | 39* | 14% | 64* | 56%
Cc1ccc(NC2SC(=O)N(Cc3cccc(C(=O)O)c3)C2=O)cc1 (configuration not stated) | -8% | 14 | -2% | 21 | 20%
CCOC(=O)CSc1nc2ccccc2c(=O)n1Cc1ccco1 | 1% | -4 | 1% | -4 | -2%
O=C(CSc1nnc(NC(=O)c2ccco2)s1)Nc1ccccc1F | 49% | 1 | -7% | 11 | 32%[1.15 µM]
COc1cc(/C=N/NC(=O)c2cccc([N+](=O)[O-])c2)ccc1O | 13% | 20 | 3% | 21 | 0%
O=C(COc1ccc([N+](=O)[O-])cc1)Nc1ccc(C(=O)Nc2ccccc2C(=O)O)cc1 | 47% | -3 | 5% | 10 | 33%

Compound activity deposited in PubChem BioAssay by National Center for Advancing Translational Sciences (NCATS).
